# Measured values as given in PMC7862700, “An all-to-all approach to the identification of sequence-specific readers for epigenetic DNA modifications on cytosine”.
# Key:
# Assay in all cases: DAPPL (digital affinity profiling via proximity ligation, sequencing); 10 mM Tris-HCl pH 7.5, 50 mM NaCl, 1 mM DTT, 4% glycerol, room temperature, 30 min; GST-TFs on glutathione beads, 16-mer random dsDNA library, 0.1% formaldehyde crosslink after washing; high values mean tight binding
# FLI1 = target: T1, FLI1 (Homo sapiens, UniProt Q01543 1-452); conditions: protein: recombinant; tags: N-terminal GST; dsDNA, one strand shown
# T1 sequence: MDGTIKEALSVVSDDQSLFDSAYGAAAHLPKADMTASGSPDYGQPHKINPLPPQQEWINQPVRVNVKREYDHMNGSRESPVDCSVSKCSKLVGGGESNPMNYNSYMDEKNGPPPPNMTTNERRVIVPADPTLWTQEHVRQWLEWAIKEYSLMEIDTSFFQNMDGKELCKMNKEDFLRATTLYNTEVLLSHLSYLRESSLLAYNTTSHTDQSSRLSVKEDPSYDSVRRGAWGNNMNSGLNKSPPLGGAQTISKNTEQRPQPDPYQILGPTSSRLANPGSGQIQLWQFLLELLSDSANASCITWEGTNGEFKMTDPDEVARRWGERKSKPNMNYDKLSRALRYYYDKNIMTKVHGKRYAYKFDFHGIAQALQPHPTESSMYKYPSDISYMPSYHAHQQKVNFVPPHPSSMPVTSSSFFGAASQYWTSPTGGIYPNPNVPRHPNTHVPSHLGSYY
# In short: (§1)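 Each value of binding signal is a hexamer's read frequency for a factor divided by the same hexamer's frequency in the tag-only sample. Barcoded, bead-captured GST fusions of human transcription factors made in yeast were pooled with that sample and incubated with 200 nmole of a random double-stranded 16-mer DNA library in Tris/NaCl/DTT/glycerol buffer at room temperature for 30 min. Washing, 0.1% formaldehyde crosslinking, proximity ligation, PCR and Illumina NextSeq500 sequencing followed.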
# ELK1 = target: T2, ELK1 (Homo sapiens, UniProt P19419 1-428); conditions: protein: recombinant; tags: N-terminal GST; dsDNA, one strand shown
# T2 sequence: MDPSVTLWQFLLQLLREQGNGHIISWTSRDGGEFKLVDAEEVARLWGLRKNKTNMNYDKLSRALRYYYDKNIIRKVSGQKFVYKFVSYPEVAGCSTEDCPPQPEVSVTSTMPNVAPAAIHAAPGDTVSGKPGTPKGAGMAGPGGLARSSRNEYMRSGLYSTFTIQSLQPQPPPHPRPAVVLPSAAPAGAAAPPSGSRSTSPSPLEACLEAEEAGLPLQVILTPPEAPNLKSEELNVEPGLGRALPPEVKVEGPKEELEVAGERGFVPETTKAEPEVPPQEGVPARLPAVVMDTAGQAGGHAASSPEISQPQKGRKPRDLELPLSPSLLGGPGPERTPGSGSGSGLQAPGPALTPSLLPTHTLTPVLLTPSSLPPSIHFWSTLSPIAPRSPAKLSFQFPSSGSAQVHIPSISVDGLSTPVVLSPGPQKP
# In short: as §1
# GABPA = target: T3, GABPA (Homo sapiens, UniProt Q06546 1-454); conditions: protein: recombinant; tags: N-terminal GST; dsDNA, one strand shown
# T3 sequence: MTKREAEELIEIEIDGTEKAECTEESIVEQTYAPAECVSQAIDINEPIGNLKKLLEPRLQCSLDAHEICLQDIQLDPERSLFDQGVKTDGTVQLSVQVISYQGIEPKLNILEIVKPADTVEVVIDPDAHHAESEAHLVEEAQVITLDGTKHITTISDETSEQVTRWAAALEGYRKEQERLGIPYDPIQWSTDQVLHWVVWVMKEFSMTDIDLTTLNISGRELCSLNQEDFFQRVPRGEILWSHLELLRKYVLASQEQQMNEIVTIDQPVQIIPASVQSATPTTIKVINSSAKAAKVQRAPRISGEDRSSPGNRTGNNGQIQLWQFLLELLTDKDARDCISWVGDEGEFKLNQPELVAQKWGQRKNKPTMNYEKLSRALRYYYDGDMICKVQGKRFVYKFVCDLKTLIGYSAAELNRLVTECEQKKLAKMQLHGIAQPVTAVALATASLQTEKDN
# In short: as §1
# ERG = target: T4, ERG (Homo sapiens, UniProt P11308 1-479); conditions: protein: recombinant; tags: N-terminal GST; dsDNA, one strand shown
# T4 sequence: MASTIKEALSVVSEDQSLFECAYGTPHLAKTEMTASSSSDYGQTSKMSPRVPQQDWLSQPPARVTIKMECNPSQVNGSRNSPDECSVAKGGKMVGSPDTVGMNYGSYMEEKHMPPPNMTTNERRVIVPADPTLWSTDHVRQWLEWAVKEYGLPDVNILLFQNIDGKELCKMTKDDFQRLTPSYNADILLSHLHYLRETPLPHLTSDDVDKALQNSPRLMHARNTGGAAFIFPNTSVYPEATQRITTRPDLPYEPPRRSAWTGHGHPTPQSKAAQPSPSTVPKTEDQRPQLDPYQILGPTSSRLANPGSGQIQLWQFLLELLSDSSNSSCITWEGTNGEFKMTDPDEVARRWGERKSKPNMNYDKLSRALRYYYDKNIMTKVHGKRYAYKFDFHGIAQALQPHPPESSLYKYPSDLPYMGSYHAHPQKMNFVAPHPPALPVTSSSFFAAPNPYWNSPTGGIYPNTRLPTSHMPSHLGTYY
# In short: as §1
# ELF1 = ELF1 (Homo sapiens, UniProt P32519 1-619); conditions: protein: recombinant; tags: N-terminal GST; dsDNA, one strand shown
# In short: as §1
# EHF = target: T5, EHF (Homo sapiens, UniProt Q9NZC4 1-300); conditions: protein: recombinant; tags: N-terminal GST; dsDNA, one strand shown
# T5 sequence: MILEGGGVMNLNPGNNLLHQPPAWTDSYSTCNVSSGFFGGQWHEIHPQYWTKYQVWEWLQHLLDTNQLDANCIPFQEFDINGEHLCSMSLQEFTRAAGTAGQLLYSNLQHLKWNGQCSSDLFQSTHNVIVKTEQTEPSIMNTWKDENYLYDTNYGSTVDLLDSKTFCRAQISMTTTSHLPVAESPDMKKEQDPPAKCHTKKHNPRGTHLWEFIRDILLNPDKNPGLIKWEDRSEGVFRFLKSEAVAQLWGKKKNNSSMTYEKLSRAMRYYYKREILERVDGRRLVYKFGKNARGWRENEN
# In short: as §1
# SPI1 = SPI1 (Homo sapiens, UniProt P17947 1-270); conditions: protein: recombinant; tags: N-terminal GST; dsDNA, one strand shown
# In short: as §1
# SPIB = SPIB (Homo sapiens, UniProt Q01892 1-262); conditions: protein: recombinant; tags: N-terminal GST; dsDNA, one strand shown
# In short: as §1
# ELK3 = target: T6, ELK3 (Homo sapiens, UniProt P41970 1-407); conditions: protein: recombinant; tags: N-terminal GST; dsDNA, one strand shown
# T6 sequence: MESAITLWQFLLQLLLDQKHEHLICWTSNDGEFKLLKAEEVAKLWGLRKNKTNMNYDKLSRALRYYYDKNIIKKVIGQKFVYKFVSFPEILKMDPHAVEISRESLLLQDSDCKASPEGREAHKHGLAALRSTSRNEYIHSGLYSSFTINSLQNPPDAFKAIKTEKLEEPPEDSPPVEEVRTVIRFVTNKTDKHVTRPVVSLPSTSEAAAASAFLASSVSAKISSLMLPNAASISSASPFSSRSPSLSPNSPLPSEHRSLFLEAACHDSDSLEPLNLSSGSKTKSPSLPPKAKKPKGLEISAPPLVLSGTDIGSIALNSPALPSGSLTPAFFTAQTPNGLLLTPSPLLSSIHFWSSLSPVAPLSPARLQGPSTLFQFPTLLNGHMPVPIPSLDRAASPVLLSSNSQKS
# In short: as §1
# FEV = target: T7, FEV (Homo sapiens, UniProt Q99581 1-238); conditions: protein: recombinant; tags: N-terminal GST; dsDNA, one strand shown
# T7 sequence: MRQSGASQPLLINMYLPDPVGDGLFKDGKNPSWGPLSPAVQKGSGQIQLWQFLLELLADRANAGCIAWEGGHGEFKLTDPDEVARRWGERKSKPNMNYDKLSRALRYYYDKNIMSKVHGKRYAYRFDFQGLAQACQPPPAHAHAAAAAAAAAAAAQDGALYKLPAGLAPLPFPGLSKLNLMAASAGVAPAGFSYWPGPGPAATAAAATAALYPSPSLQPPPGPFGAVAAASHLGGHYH
# In short: as §1
# ETV5 = ETV5 (Homo sapiens, UniProt P41161 1-510); conditions: protein: recombinant; tags: N-terminal GST; dsDNA, one strand shown
# In short: as §1
# HSF1 = HSF1 (Homo sapiens, UniProt Q00613 1-529); conditions: protein: recombinant; tags: N-terminal GST; chain copies: 3; dsDNA, one strand shown
# In short: as §1
# SPIC = target: T8, SPIC (Homo sapiens, UniProt Q8N5J4 1-248); conditions: protein: recombinant; tags: N-terminal GST; dsDNA, one strand shown
# T8 sequence: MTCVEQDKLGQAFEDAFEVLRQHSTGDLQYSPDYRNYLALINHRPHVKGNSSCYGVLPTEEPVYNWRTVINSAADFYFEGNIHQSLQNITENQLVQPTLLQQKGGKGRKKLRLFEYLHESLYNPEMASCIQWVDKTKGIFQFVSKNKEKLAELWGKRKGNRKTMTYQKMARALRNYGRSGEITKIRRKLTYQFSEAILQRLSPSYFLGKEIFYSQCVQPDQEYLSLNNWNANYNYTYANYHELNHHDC
# In short: as §1
# ELF4 = ELF4 (Homo sapiens, UniProt Q99607 1-663); conditions: protein: recombinant; tags: N-terminal GST; dsDNA, one strand shown
# In short: as §1
# ELK4 = target: T9, ELK4 (Homo sapiens, UniProt P28324-2 1-405); conditions: protein: recombinant; tags: N-terminal GST; dsDNA, one strand shown
# T9 sequence: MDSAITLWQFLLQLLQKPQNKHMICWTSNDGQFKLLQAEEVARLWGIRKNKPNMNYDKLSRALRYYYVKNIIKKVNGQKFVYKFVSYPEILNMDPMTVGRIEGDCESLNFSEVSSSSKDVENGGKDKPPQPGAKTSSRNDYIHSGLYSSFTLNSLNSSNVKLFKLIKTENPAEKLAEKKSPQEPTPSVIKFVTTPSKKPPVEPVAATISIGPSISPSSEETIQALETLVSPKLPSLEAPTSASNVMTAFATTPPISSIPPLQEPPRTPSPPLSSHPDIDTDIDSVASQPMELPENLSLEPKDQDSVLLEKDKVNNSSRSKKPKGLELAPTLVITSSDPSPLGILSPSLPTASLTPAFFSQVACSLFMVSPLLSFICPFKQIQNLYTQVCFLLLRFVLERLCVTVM
# In short: as §1
# ETV2 = target: T10, ETV2 (Homo sapiens, UniProt O00321 1-342); conditions: protein: recombinant; tags: N-terminal GST; dsDNA, one strand shown
# T10 sequence: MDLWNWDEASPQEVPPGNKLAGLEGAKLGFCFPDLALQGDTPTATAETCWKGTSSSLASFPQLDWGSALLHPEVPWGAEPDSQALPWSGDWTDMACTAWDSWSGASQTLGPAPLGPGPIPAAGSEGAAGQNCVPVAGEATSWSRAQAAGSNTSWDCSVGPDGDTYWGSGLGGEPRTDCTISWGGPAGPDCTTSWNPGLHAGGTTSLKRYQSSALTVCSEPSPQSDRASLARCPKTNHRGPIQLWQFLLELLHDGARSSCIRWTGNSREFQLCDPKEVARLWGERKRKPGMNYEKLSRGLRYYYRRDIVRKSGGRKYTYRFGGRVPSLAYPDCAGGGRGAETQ
# In short: as §1
# ELF3 = target: T11, ELF3 (Homo sapiens, UniProt P78545 1-371); conditions: protein: recombinant; tags: N-terminal GST; dsDNA, one strand shown
# T11 sequence: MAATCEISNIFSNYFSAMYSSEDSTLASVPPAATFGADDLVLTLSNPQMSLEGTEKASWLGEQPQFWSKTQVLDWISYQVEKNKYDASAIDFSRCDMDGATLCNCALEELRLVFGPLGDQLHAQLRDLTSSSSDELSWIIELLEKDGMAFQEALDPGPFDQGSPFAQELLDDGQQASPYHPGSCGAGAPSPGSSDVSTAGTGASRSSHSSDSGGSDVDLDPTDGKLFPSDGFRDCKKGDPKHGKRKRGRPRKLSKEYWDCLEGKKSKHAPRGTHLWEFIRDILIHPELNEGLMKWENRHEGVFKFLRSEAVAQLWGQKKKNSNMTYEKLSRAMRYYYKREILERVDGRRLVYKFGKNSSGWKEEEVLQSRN
# In short: as §1
# CRX = CRX (Homo sapiens, UniProt O43186 1-299); conditions: protein: recombinant; tags: N-terminal GST; dsDNA, one strand shown
# In short: as §1
# ETV1 = ETV1 (Homo sapiens, UniProt P50549 1-477); conditions: protein: recombinant; tags: N-terminal GST; dsDNA, one strand shown
# In short: as §1
# Chain of HSF1 (Q00613 whole entry): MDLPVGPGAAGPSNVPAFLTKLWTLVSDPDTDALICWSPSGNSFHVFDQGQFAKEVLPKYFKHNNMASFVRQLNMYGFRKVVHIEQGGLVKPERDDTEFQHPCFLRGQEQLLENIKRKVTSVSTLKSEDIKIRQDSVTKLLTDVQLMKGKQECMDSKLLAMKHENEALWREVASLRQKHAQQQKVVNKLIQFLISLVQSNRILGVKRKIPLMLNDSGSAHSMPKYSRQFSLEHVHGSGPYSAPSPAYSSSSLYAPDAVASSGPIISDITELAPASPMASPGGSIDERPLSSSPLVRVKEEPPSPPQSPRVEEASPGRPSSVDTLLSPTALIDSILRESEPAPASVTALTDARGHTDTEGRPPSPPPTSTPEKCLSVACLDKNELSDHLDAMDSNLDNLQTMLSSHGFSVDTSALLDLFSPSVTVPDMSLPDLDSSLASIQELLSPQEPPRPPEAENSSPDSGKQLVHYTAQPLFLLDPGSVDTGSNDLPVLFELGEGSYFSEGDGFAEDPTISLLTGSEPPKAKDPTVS
# Chain of SPIB (Q01892 whole entry): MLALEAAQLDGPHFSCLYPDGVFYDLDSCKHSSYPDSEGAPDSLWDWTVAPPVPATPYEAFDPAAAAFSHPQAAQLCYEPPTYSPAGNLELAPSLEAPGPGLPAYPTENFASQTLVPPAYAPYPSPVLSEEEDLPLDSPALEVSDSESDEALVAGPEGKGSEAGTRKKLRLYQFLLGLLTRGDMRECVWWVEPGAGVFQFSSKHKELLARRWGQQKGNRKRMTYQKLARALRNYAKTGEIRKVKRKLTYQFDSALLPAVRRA
# Chain of CRX (O43186 whole entry): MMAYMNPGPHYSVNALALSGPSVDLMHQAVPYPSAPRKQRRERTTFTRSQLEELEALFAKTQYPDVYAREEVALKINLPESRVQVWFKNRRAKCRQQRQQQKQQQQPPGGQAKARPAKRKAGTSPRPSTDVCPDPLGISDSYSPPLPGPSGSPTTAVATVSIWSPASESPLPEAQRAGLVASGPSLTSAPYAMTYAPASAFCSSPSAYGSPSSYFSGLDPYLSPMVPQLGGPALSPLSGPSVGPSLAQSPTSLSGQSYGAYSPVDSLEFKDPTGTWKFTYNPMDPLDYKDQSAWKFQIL
# Chain of ELF1 (P32519 whole entry): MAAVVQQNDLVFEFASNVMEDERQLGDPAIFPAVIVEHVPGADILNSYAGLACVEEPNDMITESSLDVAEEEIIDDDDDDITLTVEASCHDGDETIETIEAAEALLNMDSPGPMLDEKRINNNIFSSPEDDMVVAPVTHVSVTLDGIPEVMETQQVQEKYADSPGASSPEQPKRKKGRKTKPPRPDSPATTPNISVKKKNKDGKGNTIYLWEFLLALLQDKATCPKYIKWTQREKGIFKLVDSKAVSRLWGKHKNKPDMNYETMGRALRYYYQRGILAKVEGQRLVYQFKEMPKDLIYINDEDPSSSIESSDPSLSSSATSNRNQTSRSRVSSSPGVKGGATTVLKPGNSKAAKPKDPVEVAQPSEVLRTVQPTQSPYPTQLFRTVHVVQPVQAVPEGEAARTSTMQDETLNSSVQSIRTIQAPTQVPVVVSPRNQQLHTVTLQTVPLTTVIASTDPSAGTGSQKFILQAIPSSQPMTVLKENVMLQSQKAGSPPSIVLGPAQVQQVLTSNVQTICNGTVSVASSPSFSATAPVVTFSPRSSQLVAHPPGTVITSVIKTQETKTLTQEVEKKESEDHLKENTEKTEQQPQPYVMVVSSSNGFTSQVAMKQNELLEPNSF
# Chain of ELF4 (Q99607 whole entry): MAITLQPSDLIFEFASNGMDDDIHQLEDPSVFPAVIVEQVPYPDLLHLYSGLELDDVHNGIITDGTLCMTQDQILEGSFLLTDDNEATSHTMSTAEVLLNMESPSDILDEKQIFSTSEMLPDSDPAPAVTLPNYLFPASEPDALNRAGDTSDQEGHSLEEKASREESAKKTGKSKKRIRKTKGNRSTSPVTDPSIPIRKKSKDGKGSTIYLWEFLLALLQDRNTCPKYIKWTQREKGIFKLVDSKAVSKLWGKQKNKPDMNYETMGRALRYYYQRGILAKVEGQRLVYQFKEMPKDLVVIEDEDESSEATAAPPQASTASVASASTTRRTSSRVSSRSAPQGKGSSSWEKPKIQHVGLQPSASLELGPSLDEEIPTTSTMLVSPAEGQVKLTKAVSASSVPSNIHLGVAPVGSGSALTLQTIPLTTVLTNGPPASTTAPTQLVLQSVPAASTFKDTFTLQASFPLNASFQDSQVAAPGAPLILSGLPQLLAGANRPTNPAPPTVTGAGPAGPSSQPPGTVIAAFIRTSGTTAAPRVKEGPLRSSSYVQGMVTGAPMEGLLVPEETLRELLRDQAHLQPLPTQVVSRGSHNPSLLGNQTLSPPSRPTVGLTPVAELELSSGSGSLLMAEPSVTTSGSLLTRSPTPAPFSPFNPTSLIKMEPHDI
# Chain of ETV1 (P50549 whole entry): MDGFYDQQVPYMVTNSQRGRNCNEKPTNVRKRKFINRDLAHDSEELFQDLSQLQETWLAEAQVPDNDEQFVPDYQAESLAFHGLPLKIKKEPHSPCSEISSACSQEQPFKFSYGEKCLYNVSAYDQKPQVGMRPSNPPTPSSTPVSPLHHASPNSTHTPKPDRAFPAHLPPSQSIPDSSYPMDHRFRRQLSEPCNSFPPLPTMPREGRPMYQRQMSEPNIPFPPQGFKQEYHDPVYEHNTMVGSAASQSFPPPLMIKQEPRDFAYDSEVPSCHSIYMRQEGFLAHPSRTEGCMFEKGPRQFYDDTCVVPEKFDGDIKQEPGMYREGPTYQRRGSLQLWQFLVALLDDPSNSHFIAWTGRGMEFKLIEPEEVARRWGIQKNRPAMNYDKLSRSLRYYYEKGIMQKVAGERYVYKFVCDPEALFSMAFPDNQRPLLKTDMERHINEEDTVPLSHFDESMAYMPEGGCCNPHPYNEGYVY
# Chain of ETV5 (P41161 whole entry): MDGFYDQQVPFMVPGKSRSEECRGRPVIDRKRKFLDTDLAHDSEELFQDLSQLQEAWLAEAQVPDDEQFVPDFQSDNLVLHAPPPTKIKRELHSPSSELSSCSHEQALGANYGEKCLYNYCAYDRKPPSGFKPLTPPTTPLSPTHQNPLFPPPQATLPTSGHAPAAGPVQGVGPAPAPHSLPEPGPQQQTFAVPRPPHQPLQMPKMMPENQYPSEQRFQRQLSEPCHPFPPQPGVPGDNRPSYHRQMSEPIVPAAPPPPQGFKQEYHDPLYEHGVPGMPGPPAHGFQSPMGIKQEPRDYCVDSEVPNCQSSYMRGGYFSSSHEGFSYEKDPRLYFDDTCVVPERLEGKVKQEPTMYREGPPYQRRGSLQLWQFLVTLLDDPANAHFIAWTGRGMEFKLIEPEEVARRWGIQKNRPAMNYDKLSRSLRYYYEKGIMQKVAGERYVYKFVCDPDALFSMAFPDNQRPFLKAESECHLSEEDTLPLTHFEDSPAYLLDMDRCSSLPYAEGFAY
sequence,measurement,setting,value
CTCAAC,binding signal,FLI1,"1.25 fold enrichment (6-mer frequency, TF over GST control)"
same,binding signal,ELK1,"1.32 fold enrichment (6-mer frequency, TF over GST control)"
same,binding signal,GABPA,"1.33 fold enrichment (6-mer frequency, TF over GST control)"
same,binding signal,ERG,"1.24 fold enrichment (6-mer frequency, TF over GST control)"
same,binding signal,ELF1,"1.26 fold enrichment (6-mer frequency, TF over GST control)"
same,binding signal,EHF,"1.18 fold enrichment (6-mer frequency, TF over GST control)"
same,binding signal,SPI1,"1.18 fold enrichment (6-mer frequency, TF over GST control)"
same,binding signal,SPIB,"1.19 fold enrichment (6-mer frequency, TF over GST control)"
same,binding signal,ELK3,"1.28 fold enrichment (6-mer frequency, TF over GST control)"
same,binding signal,FEV,"1.32 fold enrichment (6-mer frequency, TF over GST control)"
same,binding signal,ETV5,"1.3 fold enrichment (6-mer frequency, TF over GST control)"
same,binding signal,HSF1,"1.1 fold enrichment (6-mer frequency, TF over GST control)"
same,binding signal,SPIC,"1.36 fold enrichment (6-mer frequency, TF over GST control)"
same,binding signal,ELF4,"1.3 fold enrichment (6-mer frequency, TF over GST control)"
same,binding signal,ELK4,"1.18 fold enrichment (6-mer frequency, TF over GST control)"
same,binding signal,ETV2,"1.29 fold enrichment (6-mer frequency, TF over GST control)"
same,binding signal,ELF3,"1.19 fold enrichment (6-mer frequency, TF over GST control)"
same,binding signal,CRX,"1.13 fold enrichment (6-mer frequency, TF over GST control)"
same,binding signal,ETV1,"1.24 fold enrichment (6-mer frequency, TF over GST control)"
